Data on 14 compounds can be found in PubChem BioAssay (Tox21).

Values joined by “and” are separate entries in the source; they are usually repeats but may differ in a detail not shown here. Equal entries are not always repeated. Records with an inconclusive call do not appear. Where a structure was tested more than once in an assay, its records may differ in their call. Active and inactive are the calls of the source. Unless noted, calls follow the shape of the dose curve; as a rule, active = well fitted curve in the direction sought with a large enough effect in the repeat runs; inconclusive = weak or mixed curves; inactive = no such curve, though single readings can be large; an effect the other way counts as inactive or inconclusive.

The nature of experiment [1]: qHTS assay to identify small molecule agonists of the vitamin D receptor (VDR) signaling pathway - cell viability counter screen (AID 743224). Also: nearly all actives have a fitted effect of over 50% in size. Also: potency is read from the fitted curve at half-maximal effect. The essentials: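 CellTiter-Glo viability readout on VDR-bla cells, measured after 16 h of compound treatment at 37C in the same wells.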
Experiment [2] in a line: qHTS assay to identify small molecule antagonists of the vitamin D receptor (VDR) signaling pathway - cell viability counter screen (AID 743225). Also: nearly all actives have a fitted effect of over 50% in size. Also: potency is read from the fitted curve at half-maximal effect. The essentials:
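Cytotoxicity counter screen read by CellTiter-Glo luminescence (30 min, room temperature) in the same wells as the VDR-bla antagonist readout. HEK 293T VDR-UAS-bla cells had 16 h at 37C with compound and 3 nM (final) 1-alpha,25-dihydroxyvitamin D3, then 2 h with FRET substrate.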

Experiment [3] is described as follows: qHTS assay to identify small molecule agonists of the NFkB signaling pathway - cell viability counter screen (AID 1159515; calls by dose curve; also: nearly all actives have a fitted effect of over 55% in size; also: potency is read from the fitted curve at half-maximal effect). The essentials:
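Tox21 library compounds were tested for cytotoxicity against NFkB-bla ME-180 cells during a 5 hr exposure at 37 C. CellTiter-Glo luminescence served as the viability read-out.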

Experiment [4] is described as follows: qHTS assay to identify small molecule agonists of the endoplasmic reticulum stress response signaling pathway (AID 1159516; active = well fitted activation curve with a large enough effect in the signal ratio in the repeat runs, not every such curve was filed as active; the % refers to the signal ratio). The essentials:
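Fluorescence at 460 and 530 nm (405 nm excitation) reports beta-lactamase from an ER stress response element in HeLa cells treated 5 hr at 37 C.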

Experiment [5] is described as follows: qHTS assay to identify small molecule antagonists of the retinoid-related orphan receptor gamma (ROR-gamma) signaling pathway - cell viability counter screen (AID 1159520). Also: nearly all actives have a fitted effect of over 50% in size. Also: potency is read from the fitted curve at half-maximal effect. In short, it runs like this:
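Cytotoxicity was read from cellular ATP (CellTiter-Glo luminescence) after 16 hr at 37 C with 1 uM doxycycline induction. The inducer was added 2 hr after compound transfer to Tet-on ROR gamma CHO cells.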

Experiment [6] in a line: qHTS assay to identify small molecule agonists of the AP-1 signaling pathway (AID 1159526; calls by dose curve).
Experiment [7] has as its target Retinoic acid receptor RXR-alpha (Homo sapiens) (UniProt P19793). Put plainly: qHTS assay to identify small molecule agonists of the RXR signaling pathway (AID 1159527; calls by dose curve; also: nearly all actives have a fitted effect of over 35% in size). The essentials:
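Agonist-mode beta-lactamase reporter assay: HEK 293T RXR-alpha-UAS-bla cells treated 16 hr at 37 C with compounds, 9-cis retinoic acid as positive control. LiveBLAzer FRET substrate, 405 nm excitation, 460/530 nm emission.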

A short description of experiment [8]: qHTS assay to identify small molecule agonists of the RXR signaling pathway - cell viability counter screen (AID 1159529). Also: nearly all actives have a fitted effect of over 50% in size. Also: potency is read from the fitted curve at half-maximal effect. The essentials:
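CellTiter-Glo luminescence gave viability in the wells also read for beta-lactamase. Cells (RXR-alpha-UAS-bla HEK 293T, 2% charcoal-stripped FBS medium) had 5 hr plating, then 16 hr compound exposure at 37 C; tetraoctyl ammonium bromide served as positive control.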

Experiment [9] is described as follows: qHTS assay to identify small molecule antagonists of the retinoid acid receptor (RAR) signaling pathway - cell viability counter screen (AID 1159551). Also: nearly all actives have a fitted effect of over 35% in size. Also: potency is read from the fitted curve at half-maximal effect. The essentials:
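In this counter screen, the RARE-luciferase line C3RL4 was exposed for 6 h at 37 C and 5% CO2 to compounds with retinol at 1 uM final. Cellular ATP, read by luminescence, served as the viability measure.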

Experiment [10] deals with Nuclear receptor ROR-gamma (Homo sapiens) (UniProt P51449). Put plainly: qHTS assay to identify small molecule antagonists of the retinoid-related orphan receptor gamma (ROR-gamma) signaling pathway (AID 1159521; also: nearly all actives have a fitted effect of over 50% in size; also: potency is read from the fitted curve at half-maximal effect). In short, it runs like this:
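Antagonist read-out: drop in luminescence (ONE-Glo) from an RORE-LUC reporter in CHO cells with doxycycline-inducible ROR-gamma; 2 hr compound pretreatment, 1 uM doxycycline, 16 hr incubation at 37 C.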

A short description of experiment [11]: qHTS assay to identify small molecule agonists of the AP-1 signaling pathway - cell viability counter screen (AID 1159525; calls by dose curve; also: nearly all actives have a fitted effect of over 55% in size; also: potency is read from the fitted curve at half-maximal effect). The essentials: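 Intracellular ATP by Cell Titer Glo luminescence (30 min, RT) in the same ME-180 AP-1-bla wells after the 5 h compound exposure at 37 °C. Normalised to tetra n-octyl ammonium bromide and DMSO controls.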
The nature of experiment [12]: qHTS assay to identify small molecule antagonists of the retinoic acid receptor (RAR) signaling pathway (AID 1159552; also: nearly all actives have a fitted effect of over 50% in size; also: potency is read from the fitted curve at half-maximal effect). In short, it runs like this:
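Luminescent RARE reporter read-out in C3RL4 cells: 6 hr co-treatment at 37 C of test compounds with retinol at 1 uM final. Cells plated overnight beforehand; luciferase reagent incubated 30 min at room temperature before reading.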

Experiment [13] is described as follows: qHTS assay to identify small molecule agonists of the retinoic acid receptor (RAR) signaling pathway (AID 1159553). Also: potency is read from the fitted curve at half-maximal effect. To be noted: C3RL4 RARE luciferase reporter, agonist, 6 h; activation: at 73.3 µM (top of the series) unless noted. In short, it runs like this: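 In this cell-based screen, 1,000 C3RL4 cells per well were cultured overnight, dosed with test chemicals in DMSO for 6 hr, and assessed for RARE luciferase luminescence.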

Experiment [14] is described as follows: qHTS assay to identify small molecule agonists of the endoplasmic reticulum stress response signaling pathway - cell viability counter screen (AID 1159517; calls by dose curve; also: nearly all actives have a fitted effect of over 50% in size; also: potency is read from the fitted curve at half-maximal effect). In short, it runs like this:
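ESRE-bla HeLa cells (1,500/well) were plated overnight at 37 C and exposed to compounds for 5 hr. After the 2 hr beta-lactamase substrate read, CellTiter-Glo went into the same wells, and luminescence was read after 30 min at room temperature.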

Experiment [15] can be described thus: qHTS assay to identify small molecule antagonists of the estrogen related receptor signaling pathway with the pleiotropic PPARgamma coactivator (PGC) cell viability counter screen (AID 1224822; also: potency is read from the fitted curve at half-maximal effect). In short, it runs like this:
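17.5 h compound treatment of PGC/ERR cells at 37 C; readout CellTiter-Fluor fluorescence; run alongside the PGC/ERR antagonist screen to flag cytotoxic compounds.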

Experiment [16] is described as follows: qHTS assay to identify small molecule antagonists of the estrogen related receptor (ERR) signaling pathway - cell viability counter screen (AID 1224818). In short, it runs like this: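 Viability of ERR cells, CellTiter-Fluor fluorescence; 17.5 h compound exposure at 37 C, DMSO vehicle; 30 min reagent incubation at 37 C/5% CO2.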
The nature of experiment [17]: qHTS assay to identify small molecule antagonists of the estrogen related receptor (ERR) signaling pathway (AID 1224819). In short, it runs like this: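 Seed ERR cells 2,000/well; rest 6 h at 37 C/5% CO2; pin compounds in DMSO; incubate 18 h at 37 C; add One-Glo; wait 30 min at room temperature; measure luminescence.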
A short description of experiment [18]: qHTS assay to identify small molecule agonists of the estrogen related receptor (ERR) signaling pathway (AID 1224820). In short, it runs like this: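 After 6 h plating (2,000 cells/well) and 18 h compound treatment at 37 C, ERR cells were lysed with One-Glo and luminescence read after 30 min at room temperature.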
The test system of experiment [19] is estrogen-related receptor alpha (ERRalpha) with PGC-1alpha coactivator, human. Put plainly: qHTS assay to identify small molecule antagonists of the estrogen related receptor signaling pathway with the pleiotropic PPARgamma coactivator (PGC) (AID 1224821; calls by dose curve). In short, it runs like this: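 Luminescence from One-Glo luciferase reagent (30 min, room temperature) measured after 18 h compound treatment at 37 °C. Cells carry the PGC/ERR reporter and were seeded 6 h prior to dosing.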

Experiment [20] can be described thus: qHTS assay to identify small molecule agonists of the estrogen related receptor signaling pathway with the pleiotropic PPARgamma coactivator (PGC) (AID 1224823). The essentials:
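Luminescence from One-Glo reagent (30 min, room temperature) was read after 18 h compound treatment at 37 C of PGC/ERR cells plated 6 h beforehand; compounds delivered in DMSO by pin tool.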

Retinoic acid receptor RXR-alpha (Homo sapiens), sequence (P19793 whole entry, looked up): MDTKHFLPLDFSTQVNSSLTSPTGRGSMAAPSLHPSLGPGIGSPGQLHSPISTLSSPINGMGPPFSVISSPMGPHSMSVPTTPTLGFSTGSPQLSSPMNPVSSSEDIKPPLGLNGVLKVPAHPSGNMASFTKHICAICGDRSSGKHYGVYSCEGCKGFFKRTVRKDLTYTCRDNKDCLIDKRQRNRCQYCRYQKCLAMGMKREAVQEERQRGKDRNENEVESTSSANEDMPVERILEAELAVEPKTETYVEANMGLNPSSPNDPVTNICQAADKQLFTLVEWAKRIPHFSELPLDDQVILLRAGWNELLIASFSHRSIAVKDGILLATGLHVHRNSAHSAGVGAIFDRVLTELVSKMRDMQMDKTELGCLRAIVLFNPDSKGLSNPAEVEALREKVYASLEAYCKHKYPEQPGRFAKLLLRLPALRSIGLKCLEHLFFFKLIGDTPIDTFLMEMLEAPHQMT

Turning to `O=C(O)[C@H](O)[C@@H](O)[C@H](O[C@@H]1O[C@H](CO)[C@H](O)[C@H](O)[C@H]1O)[C@H](O)CO`, the Potency result in experiment [1], in experiment [2], in [3], in experiment [4], in experiment [5] and in [6] was “inactive” in each case. Also, the Potency entry in experiment [7], in experiment [8] and in experiment [9] was “inactive” in each case.
Regarding `CCN(CC)C(=O)c1cc(S(=O)(=O)Cc2ccccc2)c(N2CCC(c3ccccc3)CC2)cc1N(CC)CCN(C)C`, the Potency in experiment [3] is 21.6 µM (active); in experiment [10] it was 21.4 µM (active); in [11] it was 17.2 µM (active); in [8], 15.3 µM (active); in [12], 21.4 µM (active). The Potency result in experiment [4] and in [13] was “inactive” in each case.
Regarding `Cc1cccc2cccnc12`, the Potency entry in experiment [1], in experiment [3], in experiment [4], in [11], in [6] and in [7] was “inactive” in each case. Also, the Potency entry in experiment [8], in experiment [9], in experiment [12] and in experiment [13] was “inactive” in each case.
`CCC(C)[O-].CCC(C)[O-].CCOC(=O)/C=C(/C)[O-].[Al+3]`: the Potency result in experiment [1], in experiment [2], in experiment [3], in experiment [4], in experiment [11] and in experiment [6] was “inactive” in each case. The Potency entry in [8], in experiment [12] and in experiment [13] was “inactive” each time.
For the compound `COC1=C(OC)C(=O)C(CCCCCCCCCCO)=C(C)C1=O`, the Potency in experiment [2] was 23.9 µM (active); in experiment [10], 18.8 µM (active). Further, the Potency result in experiment [3], in experiment [4], in experiment [9], in [12] and in experiment [13] was “inactive” each time.
On to `Oc1c(I)cc(Cl)c2cccnc12`, for which the Potency in experiment [1] was 5.49 µM (active); in experiment [10], 54.4 µM (active); in experiment [8], 1.09 µM (active); in experiment [13], 76.8 µM (active) and inactive. Also, the Potency result in experiment [3], in [4], in [9] and in experiment [12] was “inactive” throughout.
For the compound `CC(=O)c1ccc(C(C)=O)cc1`, the Potency result in [2], in experiment [3], in experiment [4], in experiment [10], in experiment [11] and in [6] was “inactive” throughout. Also, the Potency result in [7], in experiment [8], in experiment [9], in [12] and in experiment [13] was “inactive” throughout.
With `C#C[C@]1(OC(C)=O)CC[C@H]2[C@@H]3CCC4=C[C@@H](OC(C)=O)CC[C@@H]4[C@H]3CC[C@@]21C`, the Potency entry in experiment [1], in experiment [2], in [3], in experiment [4], in [5] and in [9] was “inactive” throughout. The Potency entry in [13] was “inactive”.
Turning to `Cc1ccc(-c2ccccc2)cc1`, the Potency result in experiment [1], in [3], in [4], in [10], in experiment [11] and in experiment [6] was “inactive” each time. Moreover, the Potency entry in [7], in experiment [8], in [9], in [12] and in experiment [13] was “inactive” each time.
Turning to `CC(C)(C)c1ccc(C(O)CCCN2CCC(C(O)(c3ccccc3)c3ccccc3)CC2)cc1` (stereo not drawn), the Potency in experiment [1] was 13.3 µM (active); in experiment [3] it was 21.3 µM (active); in [14] it was 21.3 µM (active); in experiment [5], 18.8 µM (active); in [10], 13.3 µM (active); in experiment [8], 7.56 µM (active). Besides, the Potency in [15] was 22 µM (active). For the same compound, the Potency result in [2], in experiment [11], in experiment [6], in experiment [9] and in experiment [12] was “inactive” each time.
For the compound `ClCCl`, the Potency entry in experiment [1], in experiment [2], in experiment [3], in [14], in experiment [5] and in [10] was “inactive” each time. The Potency entry in experiment [11], in [6], in experiment [7], in experiment [8], in experiment [9] and in experiment [12] was “inactive” each time. The Potency entry in experiment [13] was “inactive”.
As for `CCN(CC)c1ccc2c(-c3ccc(S(=O)(=O)O)cc3S(=O)(=O)[O-])c3ccc(=[N+](CC)CC)cc-3oc2c1`, the Potency result in [3], in experiment [4], in experiment [6], in experiment [7], in experiment [8] and in experiment [13] was “inactive” throughout. Besides, in [9], the Potency was 31.6 µM (active).
As to `CC[N+](CC)(CC)CCOc1ccc(/C=C/c2ccccc2)cc1`, the Potency result in experiment [1], in experiment [2], in [3], in experiment [4], in experiment [6] and in experiment [8] was “inactive” throughout. Besides, the Potency result in [9], in experiment [13] and in [15] was “inactive” in each case. Moreover, the call in experiment [16], in experiment [18] and in experiment [20] was inactive. Also, the Potency was 8.74 µM (active) in [17] and 12.3 µM (active) in [19].
For `Oc1ccccc1O`, the Potency entry in [1], in [2], in [3], in experiment [14], in experiment [5] and in experiment [11] was “inactive” in each case. The Potency result in experiment [6], in experiment [7], in [12], in [13] and in experiment [15] was “inactive” in each case. Besides, the Potency in [10] is 8.74 µM (active) and 27.3 µM (active). The result in experiment [16] was inactive.
